The source made the active and inactive calls.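 How the source made its calls, unless noted: active means visual image review flags a hit and inhibition of aggregation exceeds 20%; inconclusive means visual hit but inhibition at or below 20%; inactive means no hit on visual image review.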

Assay [1] in a line: inhibitors of TNFa-induced NFkB p65 translocation, primary screen, imaging, HUVEC, MLSMR starter and 10KST1 sets (AID 438;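 active means inhibition above 20% together with a positive visual image hit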;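 further: compound added about 3h40 before a 20 min TNFalpha stimulation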;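 on inhibition: signal is the nuclear over cytoplasmic p65 intensity ratio per well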). Particulars: HUVEC TNFa-induced p65 nuclear translocation; cell count: measured here: nuclei count (cytotoxicity indicator), at 2.08 µM; inhibition: at 2 µM, stronger effect = higher value, 0% TNFa-plus-vehicle, 100% no-TNFa wells.
Assay [2] is described as follows: reduction of polyQ htt aggregates in cells – imaging, exon1htt(103Q)mCFP cells, high-content imaging, primary screen (AID 483).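 Further: compound exposure lasted 3 days before fixation.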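 On nuclei count: percent of the per-plate median nuclei count of sample wells.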 To be noted: exon1htt(103Q)mCFP cell line, aggregate imaging, at 2 µM; inhibition of aggregation: stronger effect = higher value; nuclei count: measured here: cell count, toxicity.
The nature of assay [3]: endothelial E-selectin expression blockers – imaging, HUVEC, immunofluorescence, MLSMR starter and 10KST1 sets, primary screen (AID 487;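 active means visually confirmed hit in the image check and inhibition above 20%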;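 on inhibition: signal is fraction of cell area covered by stained E-selectin grains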;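 on nuclei count: 100% = median nuclei count of all wells on the same plate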). Particulars: HUVEC TNFalpha-induced E-selectin immunofluorescence imaging, at 2 µM; inhibition: stronger effect = higher value; nuclei count: measured here: cell number, toxicity.
Assay [4] concerns the target Voltage-gated potassium channel subunit beta-2 (Rattus norvegicus) (UniProt P62483). Briefly: inhibitors of rat Kvbeta2 reductase activity – biochemical, NADPH fluorescence, primary screen (AID 622;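 active means fluorescence slope higher than the sample average by over 3 SD, cut at about -0.22 in these data, passing the limit was not always enough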;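 further: slope of raw intensity against log time taken from 70 to 1610 s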). To be noted: recombinant KvBeta, 4-cyanobenzaldehyde reduction, at 10 µM, stronger effect = higher value.
For assay [5] the target is unchanged. The assay can be described thus: enhancers of rat Kvbeta2 NADPH turnover – biochemical, NADPH fluorescence, primary screen (AID 623;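 active means NADPH fluorescence slope more negative than the mean of all samples by about 3 SD, 99.7% confidence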;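 further: fluorescence intensity change per second fitted from 20 to 320 s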). To be noted: Recombinant KvBeta, NADPH fluorescence decrease slope, 10 min; at 10 µM; stronger effect = lower value.
The target of assay [6] is Alpha-2C adrenergic receptor (Homo sapiens) (UniProt P18825). The assay can be described thus: compounds altering alpha2C-coupled GIRK flux – cell-based, HEK293 alpha2C/GIRK1/2, thallium flux, primary screen (AID 624;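 active means fluorescence slope after compound addition differing from the mean of all screened samples at 99.7% confidence, in either direction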;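 further: slope of fluorescence ratio to pre-addition baseline per second over 15 to 24 s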). To be noted: thallium flux BTC fluorescence, at 10 µM, actives lie on both sides.
Chain of Alpha-2C adrenergic receptor (Homo sapiens) (P18825 whole entry, looked up): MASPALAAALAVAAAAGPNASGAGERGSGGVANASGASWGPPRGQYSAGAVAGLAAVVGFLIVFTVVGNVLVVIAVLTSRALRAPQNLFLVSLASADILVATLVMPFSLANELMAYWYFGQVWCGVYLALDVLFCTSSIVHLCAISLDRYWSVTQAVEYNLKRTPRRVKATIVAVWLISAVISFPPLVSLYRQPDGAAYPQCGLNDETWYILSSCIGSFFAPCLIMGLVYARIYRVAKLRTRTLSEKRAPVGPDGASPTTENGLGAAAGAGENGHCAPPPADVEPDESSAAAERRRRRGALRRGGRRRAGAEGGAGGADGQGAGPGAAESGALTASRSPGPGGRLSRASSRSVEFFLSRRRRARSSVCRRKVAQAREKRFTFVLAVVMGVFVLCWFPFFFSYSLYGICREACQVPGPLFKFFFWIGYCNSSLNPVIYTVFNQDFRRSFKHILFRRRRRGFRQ
A short description of assay [7]: blockers of RIG-like receptor reporter activation – cell-based, Sendai virus stimulus, luciferase, 10K MLSCN set, TLR/RLR signaling modifier project, primary screen (AID 602276;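 active means inhibition at or above 50% at 10 µM; inactive means inhibition below 50%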;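 further: firefly luciferase from ISG56 promoter only with Renilla not read in this screen; 0% = Sendai virus plus DMSO and 100% = medium plus DMSO without virus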). To be noted: HEK293 RL24 IRF3 luciferase reporter, at 10 µM, stronger effect = higher value.
Assay [8] in a line: TLR3 IRF3 reporter activation blockers – cell-based, poly I:C stimulus, luciferase, 10K MLSCN set, primary screen (AID 602277;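 active means inhibition of the reporter signal at or above 50%; inactive means inhibition below 50%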). Particulars: HEK293-TLR3 RL24 IRF3 luciferase reporter, at 10 µM, stronger effect = higher value.

Chain of Voltage-gated potassium channel subunit beta-2 (Rattus norvegicus) (P62483 whole entry, looked up): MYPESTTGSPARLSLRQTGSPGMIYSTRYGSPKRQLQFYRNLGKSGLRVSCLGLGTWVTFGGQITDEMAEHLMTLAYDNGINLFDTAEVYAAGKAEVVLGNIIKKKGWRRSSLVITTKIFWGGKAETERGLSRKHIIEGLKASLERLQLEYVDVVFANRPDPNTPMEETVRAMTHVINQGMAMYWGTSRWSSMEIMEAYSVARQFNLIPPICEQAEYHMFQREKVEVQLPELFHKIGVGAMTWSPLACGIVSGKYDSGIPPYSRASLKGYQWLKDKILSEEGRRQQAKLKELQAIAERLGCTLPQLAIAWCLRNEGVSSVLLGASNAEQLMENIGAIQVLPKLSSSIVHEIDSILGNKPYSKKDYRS

Take `O=C(NCc1ccc2c(c1)OCO2)c1ccccn1`: the cell count in assay [1] stood at 345. The inhibition was -2% (inactive) in assay [1], 5.4% (inactive) in assay [3], -23.2% (inactive) in assay [7] and -28.1% (inactive) in assay [8]. Besides, the inhibition of aggregation in assay [2] is 18.9% (inactive). Further, the figures for the nuclei count in assay [2] and in assay [3] were 100% and 122%, respectively. Also, the fluorescence slope in assay [4] was -0.375 (inactive). In assay [5], the NADPH fluorescence slope was 4.1e-05 (inactive). Further, the slope in assay [6] was 0.00534 (inactive).
For `CC(=O)c1c(C)[nH]c(C(=O)Nc2c(C)n(C)n(-c3ccccc3)c2=O)c1C`, the cell count in assay [1] is 418. Moreover, the inhibition was 2% (inactive) in assay [1], -137% (inactive) in assay [3], 17.1% (inactive) in assay [7] and 21.5% (inactive) in assay [8]. For the same compound, the inhibition of aggregation in assay [2] was -7.3% (inactive). In addition, the values for the nuclei count in assay [2] and in assay [3] were 112% and 111%, respectively. Besides, in assay [4], the fluorescence slope was -0.493 (inactive). In assay [5], the NADPH fluorescence slope is -2.7e-05 (inactive). Besides, in assay [6], the slope was 0.00389 (inactive).
In the case of `COc1ccc(OC)c(Nc2ncnc3c2cnn3-c2ccccc2)c1`, the cell count in assay [1] turned out to be 334. The inhibition is -6.5% (inactive) in assay [1], -26.3% (inactive) in assay [3], -14.3% (inactive) in assay [7] and -62.3% (inactive) in assay [8]. Also, in assay [2], the inhibition of aggregation was -6.7% (inactive). Also, the nuclei count in assay [2] came to 111%; in assay [3] it was 113%. Moreover, the fluorescence slope in assay [4] is -0.4 (inactive). Moreover, the NADPH fluorescence slope in assay [5] is -2.9e-05 (inactive). Moreover, the slope in assay [6] is 0.00524 (inactive).
On to `CCOCCOc1nc2c(c(=O)n(C)c(=O)n2C)n1Cc1ccc(C)cc1`, for which the cell count in assay [1] is 830. Besides, the inhibition was 2.3% (inactive) in assay [1], -35.1% (inactive) in assay [3], -11.5% (inactive) in assay [7] and -21.6% (inactive) in assay [8]. Further, the inhibition of aggregation in assay [2] was -33.5% (inactive). In addition, the figures for the nuclei count in assay [2] and in assay [3] were 102% and 114%, respectively. The fluorescence slope in assay [4] was -0.46 (inactive). For the same compound, the NADPH fluorescence slope in assay [5] is 5.4e-05 (inactive). Also, the slope in assay [6] is 0.00568 (inactive).
For `COc1ccc(-c2ccc(-c3noc(-c4ccccc4)n3)c(OC)n2)cc1`, in assay [1], the cell count is 359. For the same compound, the inhibition in assay [1] is 1.8% (inactive); in assay [3], 5% (inactive); in assay [7], -7.23% (inactive); in assay [8] it was -29.4% (inactive). Further, the inhibition of aggregation in assay [2] is -12.7% (inactive). Besides, the nuclei count in assay [2] stood at 84.2%; in assay [3], 88.8%. The fluorescence slope in assay [4] was -0.0356 (inactive). Further, the NADPH fluorescence slope in assay [5] was -4.5e-06 (inactive). For the same compound, the slope in assay [6] was 0.0074 (inactive).
Turning to `CCN(CC)C(=O)CSc1nnc(-c2cc(OC)cc(OC)c2)o1`, the cell count in assay [1] amounted to 733. The inhibition was 0.6% (inactive) in assay [1], 19.1% (inactive) in assay [3], 8.18% (inactive) in assay [7] and 2.13% (inactive) in assay [8]. In assay [2], the inhibition of aggregation was 10.3% (inactive). The nuclei count in assay [2] is 100%; in assay [3], 109%. The fluorescence slope in assay [4] is -0.413 (inactive). Also, in assay [5], the NADPH fluorescence slope is -4.5e-05 (inactive). Further, the slope in assay [6] is 0.00522 (inactive).
`Cc1ccc(CCSCC(=O)O)cn1`: the cell count in assay [1] was 174. The inhibition in assay [1] is 4.9% (inactive); in assay [3], 10.4% (inactive); in assay [7] it was 4.3% (inactive); in assay [8] it was 0.219% (inactive). The inhibition of aggregation in assay [2] is 1.9% (inactive). Further, the values for the nuclei count in assay [2] and in assay [3] were 90% and 83.6%, respectively. Also, the fluorescence slope in assay [4] was -0.428 (inactive). Besides, in assay [5], the NADPH fluorescence slope is -1.1e-05 (inactive). The slope in assay [6] is 0.00565 (inactive).
Take `CNC(=O)c1ccsc1NC(=O)CN1C(=O)CCC1=O`: in assay [1], the cell count was 469. The inhibition in assay [1] is -5.4% (inactive); in assay [3] it was 4.8% (inactive); in assay [7] it was 6.37% (inactive); in assay [8], 28.8% (inactive). Besides, the inhibition of aggregation in assay [2] was 10.7% (inactive). The nuclei count in assay [2] is 90.3%; in assay [3], 113%. Further, the fluorescence slope in assay [4] was -0.451 (inactive). The NADPH fluorescence slope in assay [5] is -5.2e-05 (inactive). In addition, the slope in assay [6] was 0.00494 (inactive).
Take `CCOC(=O)c1sc2nc(N3CCCC3)c3c(c2c1N)CC(C)(C)OC3`: in assay [1], the cell count was found to be 410. For the same compound, the inhibition in assay [1] is 2.7% (inactive); in assay [3], -22.4% (inactive); in assay [7], -5.95% (inactive); in assay [8], 2.54% (inactive). The inhibition of aggregation in assay [2] is -0.3% (inactive). The nuclei count in assay [2] turned out to be 105%; in assay [3] it was 103%. The fluorescence slope in assay [4] was -0.302 (inactive). The NADPH fluorescence slope in assay [5] is -1.6e-05 (inactive). In addition, in assay [6], the slope was 0.0041 (inactive).
Turning to `O=C1C2CC=CCC2C(=O)N1c1ccc(Cc2ccncc2)cc1` (centres undefined), the cell count in assay [1] came to 591. Also, the inhibition in assay [1] is -2.9% (inactive); in assay [3], 29.1% (inactive); in assay [7], -2.68% (inactive); in assay [8], -12.7% (inactive). Besides, the inhibition of aggregation in assay [2] was -8.1% (inactive). Also, the nuclei count in assay [2] is 107%; in assay [3], 95.7%. The fluorescence slope in assay [4] was -0.43 (inactive). For the same compound, in assay [5], the NADPH fluorescence slope is 5.4e-05 (inactive). For the same compound, the slope in assay [6] was 0.00567 (inactive).
With `CCn1c(SCC(=O)Nc2ccc3c(c2)OCO3)nnc1-c1ccccc1O`, the cell count in assay [1] amounted to 468. Besides, the inhibition was -6.3% (inactive) in assay [1], -143% (inactive) in assay [3], 11.9% (inactive) in assay [7] and 0.128% (inactive) in assay [8]. Also, the inhibition of aggregation in assay [2] was 2% (inactive). The nuclei count in assay [2] amounted to 113%; in assay [3] it was 151%. Moreover, the fluorescence slope in assay [4] is -0.5 (inactive). The NADPH fluorescence slope in assay [5] was -5.6e-05 (inactive). For the same compound, in assay [6], the slope is 0.0056 (inactive).
For `CCOc1ccc(C2C=C(c3ccc(F)cc3)Nc3ncnn32)cc1` (centres undefined), the cell count in assay [1] stood at 548. The inhibition in assay [1] was 11.5% (inactive); in assay [3], -113% (inactive); in assay [7] it was 6.86% (inactive); in assay [8], 12.6% (inactive). Besides, the inhibition of aggregation in assay [2] is -15.6% (inactive). For the same compound, the nuclei count stood at 74.5% in assay [2] and 125% in assay [3]. The fluorescence slope in assay [4] is -0.0654 (active). Also, the NADPH fluorescence slope in assay [5] was -6.9e-06 (inactive). In addition, the slope in assay [6] was 0.00554 (inactive).
Turning to `COc1ccc(-c2ccc(-c3noc(-c4ccccc4OC)n3)c(OC)n2)cc1`, the cell count in assay [1] turned out to be 294. Further, the inhibition in assay [1] is 16.9% (inactive); in assay [3], -1.9% (inactive); in assay [7] it was -0.193% (inactive); in assay [8], -36.2% (inactive). In assay [2], the inhibition of aggregation was -30.2% (inactive). In addition, the nuclei count in assay [2] stood at 86.6%; in assay [3], 111%. The fluorescence slope in assay [4] is -0.0455 (inactive). The NADPH fluorescence slope in assay [5] is -3.2e-06 (inactive). The slope in assay [6] was 0.00463 (inactive).
`Clc1cccc(-c2nnc(-c3ccccc3)o2)c1`: in assay [1], the cell count is 610. Besides, the inhibition in assay [1] was -15.9% (inactive); in assay [3], 4.7% (inactive); in assay [7], -18.1% (inactive); in assay [8] it was -47% (inactive). Besides, in assay [2], the inhibition of aggregation is -13.5% (inactive). The nuclei count in assay [2] worked out at 110%; in assay [3] it was 124%. Moreover, the fluorescence slope in assay [4] was -0.391 (inactive). For the same compound, the NADPH fluorescence slope in assay [5] is 3.1e-05 (inactive). In addition, the slope in assay [6] was 0.00595 (inactive).
